Shown are actives, neighbours in structure and some others; about 21% of the full set was active somewhere.
Pf growth 96h = P. falciparum growth inhibition at 96 hours. actives 6.9% (n = 320,000). Potency, µM (titrated, usually from 28.7 µM), inactives show at the top dose activity change, negative = inhibition, hits mostly inhibitors. P. falciparum luciferase reporter growth, 96 h; also: potency is read from the fitted curve at half-maximal effect; % is scaled to controls: 0 for no effect and ±100 for the full control effect
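Delayed-death screen, second-generation endpoint: infected erythrocytes, 2% hematocrit, 0.05% parasitemia final; 96 hours at 37 C, 5% CO2; luciferase detection reagent; luminescence decrease equals reduced growth.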
Shiga inhibitor = blocks Shiga toxin action in Vero cells; Vero cells, Shiga toxin protein synthesis inhibition reporter; inhibition, % at 38.7 µM; actives 9.2% (n = 290,000); AID 2315; in the data active = inhibition mostly above about 28%, no sharp cut-off; inactive = mostly below about 43%; also: 0% is about no effect
CHX counter = counter-screen for Shiga toxin inhibitors: cycloheximide protein synthesis inhibition. cell reporter, cycloheximide protein synthesis inhibition counterscreen. AID 2314. max response, %. actives 12% (n = 300,000); in the data active = max response mostly above about 13%, no sharp cut-off; inactive = mostly below about 14%; also: read at 38.3 µM for the half of the compounds with a filed dose; 0% is about no effect
Pf growth 48h = inhibits P. falciparum growth in the first generation, 48 h; P. falciparum luciferase growth in erythrocytes, 48 h; actives 5.9% (n = 310,000); Potency, µM (titrated, usually from 28.7 µM), for inactives: at the top dose activity change, negative = inhibition, most hits filed as inhibitors; also: potency is read from the fitted curve at half-maximal effect; % is scaled to controls: 0 for no effect and ±100 for the full control effect
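Growth was read as firefly luciferase luminescence after a 48 h, 37 C, 5% CO2 exposure of compounds to reporter-bearing P. falciparum cultures (0.1% parasitemia, 2% hematocrit final) in Albumax-supplemented RPMI 1640.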
* marks the source's active call; other numbers are inactive results; ? = inconclusive; nt = no result given; ! = repeats disagree; [ ] = remark or other dose. Unless noted, calls follow the shape of the dose curve; as a rule, active = well fitted inhibition curve with a large enough effect; inconclusive = small, poorly fitted or top-dose-only effect, or another doubt; inactive = no such curve, though single readings can be large or run the other way.

SMILES	Pf growth 96h	Shiga inhibitor	CHX counter	Pf growth 48h
CCOCCCNC(=O)CSc1nnc(-c2ccc(S(=O)(=O)N3CCCC3)cc2)n1C	-21%	-7	2	-17%
CCN=C(NS(=O)(=O)c1ccc(Br)cc1)c1ccc(Cl)cc1	35%	-17	-2	-6%
CC(Nc1ncnc2nc[nH]c12)c1ccccc1 (stereo not drawn)	13µM*	12	2	?
O=C(c1ccccc1)c1ccc(OCC(O)CNC2CCCc3ccccc32)cc1 (stereo not drawn)	10µM*	-10	-9	?
CCn1c(SCc2ccc(Cl)c(Cl)c2)nnc1C(C)NC(=O)c1ccc(OC)cc1 (stereo not drawn)	?	-15	1	-10%
Cc1ccccc1COc1ccc(-c2nn[nH]n2)cc1	-19%	32*	27*	-3%
O=C(NCCCN1CCCC1=O)c1csc2ccccc12	nt	17	12*	16%
Cc1nnc(NC(=O)c2ccc(S(=O)(=O)C(F)F)cc2)s1	123%	36	27*	98%
CN1CCN(c2ccc(S(=O)(=O)N3CCCCC3)cc2NC(=O)c2ccc(F)cc2F)CC1	?	-12	-2	?
Nc1cc(Cl)ccc1Oc1ccc2ccccc2c1	-10%	41*	34*	nt
O=C(NNc1nc(-c2ccc(F)cc2)cs1)c1ccccc1	8.3µM*	4	5	5.2µM*
O=C(NCCc1ccccc1)c1ccc(-n2cnnn2)cc1	7%	61*	47*	105%
COC(=O)c1cc2c(N)c(C(=O)c3ccccc3)sc2nc1C(OC)OC	?	37	24*	?
CCOC(=O)c1c(C)[nH]c(C(=O)Nc2ccc(NC(C)=O)cc2)c1C	0%	-9	-3	0%
Cc1cc(NC(=O)CSc2ncnc3sccc23)no1	0%	18	3	?
O=C(NCc1cccnc1)c1ccc(NS(=O)(=O)c2ccc(F)cc2)cc1	6.6µM*	16	-3	?
COc1ccc(-n2c(C)cc(C(=O)COC(=O)Cc3n[nH]c(=O)c4ccccc34)c2C)cc1	2.1µM*	14	-6	12µM*
Cc1ccc2cc(-c3noc(C4CCCO4)n3)c(=O)[nH]c2c1 (stereo not drawn)	?	56	17*	nt
Cc1c(C(=O)N2CCCCC2)c(S(=O)(=O)NCc2ccccc2Cl)c(C)n1C	13µM*	-2	-3	-11%
CCc1ccc(NC(=O)c2cnc3scc(C)n3c2=O)cc1	63%	11*	34*	53%
Cc1cccnc1NC(=O)c1sc2ccccc2c1Cl	98%	90*	51*	92%
Cn1cccc1Cc1nnc(SCC(=O)N2CCc3ccccc32)n1-c1ccc(F)cc1	21%	-17	-4	-29%
Cn1c(CCN2CCN(c3ccccc3)CC2)nc2cc(NC(=O)c3ccco3)ccc21	-8%	20	-1	nt
Cc1ccccc1N1C(=O)c2cc(S(N)(=O)=O)c(Cl)cc2NC1C (stereo not drawn)	37%	nt	nt	-5%
Cc1csc(NC(=O)CSc2nnc(C)s2)n1	-11%	12	15	9%
SMILES	Pf growth 96h	Shiga inhibitor	CHX counter	Pf growth 48h
CCOC(=O)C1(C)C=C(Nc2ccc(OC)cc2)C(=O)N1c1ccc(OC)cc1 (stereo not drawn)	19%	2	13	-9%
Cc1cc(C)nc(/N=C(\N)N2CCCCCC2)n1	?	15	-3	-4%
Cc1ccc(NC(=S)N(Cc2cccs2)Cc2cc3cccc(C)c3[nH]c2=O)cc1	7.4µM*	-7	-1	-28%
c1cn2cc(-c3ccc4c(c3)OCO4)nc2s1	-18%	95*	46*	-18%
Cc1ccc(NC(=O)C2CCCN(C(=O)NCc3ccccc3)C2)c(C)c1 (stereo not drawn)	?	-3	-4	-10%
COc1ccc(N2CCN(C(=O)c3ccc(CNc4c(N5CCOCC5)c(=O)c4=O)cc3)CC2)cc1	22%	-6	1	?
CC1(C)S[C@@H]2[C@H](NC(=O)[C@H](NC(=O)N3CCN(S(C)(=O)=O)C3=O)c3ccccc3)C(=O)N2[C@H]1C(=O)O	-11%	nt	nt	-14%
Nc1nc(NCC2CCC(CNS(=O)(=O)c3cccc4ccccc34)CC2)nc2ccccc12 (stereo not drawn)	nt	-15	-7	nt
CC(=O)Nc1c2c(nn1-c1ccc(F)cc1)CSC2	18%	-7	-3	33%
O=C(CSCCSCC(=O)c1ccco1)c1ccco1	?	49	13*	24%
Cc1ccc(OCc2cc(C(=O)N(C)Cc3cnn(-c4ccccc4C)c3)no2)cn1	?	35	20*	7%
COc1ccc(OCC(O)COc2ccc(C(=O)O)cc2)cc1 (stereo not drawn)	55%	4	1	27%
O=C(Nc1ccc(N2CCCC2)cc1)c1ccc(Br)cc1	0%	19	12*	13µM*
CCCn1nc(NC(=O)c2ccco2)c2cc3ccccc3nc21	?	19	3	8%
NNC(=O)c1cc2cc3ccccc3nc2s1	13µM*	67	45*	?
Cc1ccc(S(=O)(=O)CC(=O)N2CCCCCC2)cc1	?	14	11	14%
CCc1nc(NC(=O)Cc2csc(C)n2)sc1C(=O)OC	6%	12	26	0%
O=C(Nc1ccncc1)C1CCC(CNS(=O)(=O)c2cccc3nsnc23)CC1 (stereo not drawn)	?	-9	-3	?
Cc1cccn2c(=O)c(/C=C(\C#N)S(=O)(=O)c3ccccc3)c(N3CCCCC3)nc12	?	-29	1	?
N#Cc1c(-c2ccccc2)cc(-c2cccs2)nc1SCC(=O)O	4%	15	3	nt
O=C(N/N=C/c1ccc(-c2ccc([N+](=O)[O-])cc2)o1)[C@H]1C[C@@H]1c1ccccc1	38%	13	-3	2%
CCN(CC(=O)Nc1ccc(OC)cc1)CC(=O)Nc1sc2c(c1C(=O)OC)CCCC2	-70%	nt	nt	?
CCOC(=O)c1c(O)cc(C)[nH]c1=O	40%	-5	-3	13%
OCCCNc1ncnc2c1cnn2-c1ccc(Cl)cc1	2%	75*	52*	-19%[0.00184 µM]
C=Cn1cc[n+](CC(=O)c2ccc(Br)s2)c1	3.3µM*	-11	5	?
COc1ccc(/C=N/Nc2nc(Nc3ccccc3)nc(N3CCCC3)n2)cc1	0%	69	17	?
COc1ccc(C2CC(=O)c3cnc(NC(=O)c4ccccc4OC)nc3C2)c(OC)c1 (stereo not drawn)	9.3µM*	6	-1	?
COc1ccc(-c2cc(C(=O)N3CCC3)c3ccccc3n2)cc1OC	-27%	nt	nt	?
COC(=O)c1c(NC(=O)C2C3CCC(C3)C2C(=O)O)sc2c1CCCCC2 (stereo not drawn)	?	51*	13	5%
Cc1ccccc1OCC(=O)N/N=C/c1cccc(Oc2ccc([N+](=O)[O-])cc2[N+](=O)[O-])c1	1.3µM*	-3	-1	-22%
